# Data: PMC7862700, “An all-to-all approach to the identification of sequence-specific readers for epigenetic DNA modifications on cytosine”
# Tests used:
# Experiment in all cases: DAPPL (digital affinity profiling via proximity ligation, sequencing); 10 mM Tris-HCl pH 7.5, 50 mM NaCl, 1 mM DTT, 4% glycerol, room temperature, 30 min; GST-TFs on glutathione beads, 16-mer random dsDNA library, 0.1% formaldehyde crosslink after washing; high values mean tight binding
# [1] = molecular target: T1, FLI1 (Homo sapiens, UniProt Q01543 1-452); settings: protein: recombinant; tags: N-terminal GST; dsDNA, one strand shown
# T1 sequence: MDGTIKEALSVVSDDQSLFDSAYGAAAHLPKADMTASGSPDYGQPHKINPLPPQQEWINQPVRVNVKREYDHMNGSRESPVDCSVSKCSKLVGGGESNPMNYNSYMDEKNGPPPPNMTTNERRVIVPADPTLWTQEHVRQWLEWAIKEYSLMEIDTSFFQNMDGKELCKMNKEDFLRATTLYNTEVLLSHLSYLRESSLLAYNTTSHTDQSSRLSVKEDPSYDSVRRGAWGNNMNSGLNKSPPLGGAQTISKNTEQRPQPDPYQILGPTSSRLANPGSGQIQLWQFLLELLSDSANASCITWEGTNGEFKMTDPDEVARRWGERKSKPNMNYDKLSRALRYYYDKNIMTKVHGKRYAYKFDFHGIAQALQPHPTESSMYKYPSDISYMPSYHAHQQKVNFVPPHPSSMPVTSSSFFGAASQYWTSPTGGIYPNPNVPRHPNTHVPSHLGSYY
# Outline: (§1)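 Pools were built from human transcription factors expressed in yeast as GST fusions, captured on glutathione beads and DNA-barcoded, along with a tag-only sample. Incubation with 200 nmole of a 16-mer random double-stranded DNA library lasted 30 min at room temperature in Tris/NaCl/DTT/glycerol buffer, and was followed by washing, 0.1% formaldehyde crosslinking, proximity ligation, PCR amplification and Illumina NextSeq500 sequencing. Binding signal is the quotient of each hexamer's read frequency for a factor and its frequency for the tag-only sample.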
# [2] = molecular target: T2, ELK1 (Homo sapiens, UniProt P19419 1-428); settings: protein: recombinant; tags: N-terminal GST; dsDNA, one strand shown
# T2 sequence: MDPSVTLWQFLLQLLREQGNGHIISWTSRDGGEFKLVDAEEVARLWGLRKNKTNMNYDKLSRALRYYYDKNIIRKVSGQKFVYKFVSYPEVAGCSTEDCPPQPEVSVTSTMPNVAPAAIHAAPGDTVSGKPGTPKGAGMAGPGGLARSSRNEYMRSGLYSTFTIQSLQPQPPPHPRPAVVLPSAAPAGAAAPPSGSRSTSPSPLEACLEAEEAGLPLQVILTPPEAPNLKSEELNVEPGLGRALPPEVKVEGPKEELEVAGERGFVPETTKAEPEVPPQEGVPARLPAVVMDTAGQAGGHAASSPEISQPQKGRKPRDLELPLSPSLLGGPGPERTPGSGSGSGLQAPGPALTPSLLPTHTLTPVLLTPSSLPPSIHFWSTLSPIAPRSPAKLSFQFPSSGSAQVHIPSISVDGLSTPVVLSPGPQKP
# Outline: as §1
# [3] = molecular target: T3, GABPA (Homo sapiens, UniProt Q06546 1-454); settings: protein: recombinant; tags: N-terminal GST; dsDNA, one strand shown
# T3 sequence: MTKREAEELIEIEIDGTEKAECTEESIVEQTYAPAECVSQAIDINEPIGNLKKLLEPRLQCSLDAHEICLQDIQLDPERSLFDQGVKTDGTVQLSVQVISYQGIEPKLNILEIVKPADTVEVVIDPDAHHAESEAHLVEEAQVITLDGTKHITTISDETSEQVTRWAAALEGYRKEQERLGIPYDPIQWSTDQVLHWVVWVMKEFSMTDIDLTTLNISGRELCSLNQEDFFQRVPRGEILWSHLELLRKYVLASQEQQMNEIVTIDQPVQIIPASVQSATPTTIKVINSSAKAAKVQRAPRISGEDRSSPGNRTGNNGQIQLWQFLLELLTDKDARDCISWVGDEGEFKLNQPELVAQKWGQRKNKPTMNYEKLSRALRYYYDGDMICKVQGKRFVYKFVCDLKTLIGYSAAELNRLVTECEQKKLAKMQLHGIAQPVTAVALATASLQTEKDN
# Outline: as §1
# [4] = molecular target: T4, ERG (Homo sapiens, UniProt P11308 1-479); settings: protein: recombinant; tags: N-terminal GST; dsDNA, one strand shown
# T4 sequence: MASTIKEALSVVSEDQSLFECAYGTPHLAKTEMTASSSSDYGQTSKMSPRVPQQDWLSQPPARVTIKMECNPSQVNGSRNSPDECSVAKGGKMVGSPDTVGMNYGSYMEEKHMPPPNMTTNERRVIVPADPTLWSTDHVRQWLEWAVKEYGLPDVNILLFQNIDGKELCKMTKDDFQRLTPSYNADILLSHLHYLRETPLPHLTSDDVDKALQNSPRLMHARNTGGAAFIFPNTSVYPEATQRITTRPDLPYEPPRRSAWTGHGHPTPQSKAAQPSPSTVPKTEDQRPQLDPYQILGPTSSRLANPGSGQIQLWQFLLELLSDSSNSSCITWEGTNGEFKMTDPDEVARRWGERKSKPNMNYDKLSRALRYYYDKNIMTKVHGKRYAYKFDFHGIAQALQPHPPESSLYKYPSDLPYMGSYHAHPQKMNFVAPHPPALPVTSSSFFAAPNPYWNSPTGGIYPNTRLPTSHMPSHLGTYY
# Outline: as §1
# [5] = molecular target: ELF1 (Homo sapiens, UniProt P32519 1-619); settings: protein: recombinant; tags: N-terminal GST; dsDNA, one strand shown
# Outline: as §1
# [6] = molecular target: T5, EHF (Homo sapiens, UniProt Q9NZC4 1-300); settings: protein: recombinant; tags: N-terminal GST; dsDNA, one strand shown
# T5 sequence: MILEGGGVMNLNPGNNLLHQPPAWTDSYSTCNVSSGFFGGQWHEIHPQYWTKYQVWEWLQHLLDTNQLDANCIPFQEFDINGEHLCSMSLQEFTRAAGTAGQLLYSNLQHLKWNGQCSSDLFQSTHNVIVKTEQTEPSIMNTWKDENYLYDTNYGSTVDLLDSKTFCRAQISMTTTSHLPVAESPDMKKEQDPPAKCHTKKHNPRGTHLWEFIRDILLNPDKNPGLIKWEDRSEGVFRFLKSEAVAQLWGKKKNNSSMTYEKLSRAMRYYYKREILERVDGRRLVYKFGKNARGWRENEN
# Outline: as §1
# [7] = molecular target: SPI1 (Homo sapiens, UniProt P17947 1-270); settings: protein: recombinant; tags: N-terminal GST; dsDNA, one strand shown
# Outline: as §1
# [8] = molecular target: SPIB (Homo sapiens, UniProt Q01892 1-262); settings: protein: recombinant; tags: N-terminal GST; dsDNA, one strand shown
# Outline: as §1
# [9] = molecular target: T6, ELK3 (Homo sapiens, UniProt P41970 1-407); settings: protein: recombinant; tags: N-terminal GST; dsDNA, one strand shown
# T6 sequence: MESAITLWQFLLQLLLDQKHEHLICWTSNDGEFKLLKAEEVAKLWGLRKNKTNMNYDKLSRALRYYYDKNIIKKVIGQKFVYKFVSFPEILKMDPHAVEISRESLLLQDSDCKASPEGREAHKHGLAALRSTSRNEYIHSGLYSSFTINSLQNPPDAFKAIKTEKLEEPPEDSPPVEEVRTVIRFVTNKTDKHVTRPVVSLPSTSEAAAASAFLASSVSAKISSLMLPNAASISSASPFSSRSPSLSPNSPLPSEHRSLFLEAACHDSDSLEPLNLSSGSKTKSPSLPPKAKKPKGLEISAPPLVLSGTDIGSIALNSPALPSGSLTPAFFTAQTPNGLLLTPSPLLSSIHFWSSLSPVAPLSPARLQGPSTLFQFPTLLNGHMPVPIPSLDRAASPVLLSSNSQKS
# Outline: as §1
# [10] = molecular target: T7, FEV (Homo sapiens, UniProt Q99581 1-238); settings: protein: recombinant; tags: N-terminal GST; dsDNA, one strand shown
# T7 sequence: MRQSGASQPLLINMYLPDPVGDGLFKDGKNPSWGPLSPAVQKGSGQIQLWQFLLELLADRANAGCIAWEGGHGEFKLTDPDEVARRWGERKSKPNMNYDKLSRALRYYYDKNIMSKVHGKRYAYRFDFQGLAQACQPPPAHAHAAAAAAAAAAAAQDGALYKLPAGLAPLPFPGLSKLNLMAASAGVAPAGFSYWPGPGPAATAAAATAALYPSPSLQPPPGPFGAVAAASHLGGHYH
# Outline: as §1
# [11] = molecular target: ETV5 (Homo sapiens, UniProt P41161 1-510); settings: protein: recombinant; tags: N-terminal GST; dsDNA, one strand shown
# Outline: as §1
# [12] = molecular target: HSF1 (Homo sapiens, UniProt Q00613 1-529); settings: protein: recombinant; tags: N-terminal GST; chain copies: 3; dsDNA, one strand shown
# Outline: as §1
# [13] = molecular target: T8, SPIC (Homo sapiens, UniProt Q8N5J4 1-248); settings: protein: recombinant; tags: N-terminal GST; dsDNA, one strand shown
# T8 sequence: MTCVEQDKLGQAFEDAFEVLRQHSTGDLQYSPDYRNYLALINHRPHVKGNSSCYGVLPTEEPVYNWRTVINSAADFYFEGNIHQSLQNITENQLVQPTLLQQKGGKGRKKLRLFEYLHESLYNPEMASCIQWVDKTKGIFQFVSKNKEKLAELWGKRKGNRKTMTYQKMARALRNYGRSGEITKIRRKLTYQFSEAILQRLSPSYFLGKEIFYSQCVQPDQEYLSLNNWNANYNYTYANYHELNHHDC
# Outline: as §1
# [14] = molecular target: ELF4 (Homo sapiens, UniProt Q99607 1-663); settings: protein: recombinant; tags: N-terminal GST; dsDNA, one strand shown
# Outline: as §1
# [15] = molecular target: T9, ELK4 (Homo sapiens, UniProt P28324-2 1-405); settings: protein: recombinant; tags: N-terminal GST; dsDNA, one strand shown
# T9 sequence: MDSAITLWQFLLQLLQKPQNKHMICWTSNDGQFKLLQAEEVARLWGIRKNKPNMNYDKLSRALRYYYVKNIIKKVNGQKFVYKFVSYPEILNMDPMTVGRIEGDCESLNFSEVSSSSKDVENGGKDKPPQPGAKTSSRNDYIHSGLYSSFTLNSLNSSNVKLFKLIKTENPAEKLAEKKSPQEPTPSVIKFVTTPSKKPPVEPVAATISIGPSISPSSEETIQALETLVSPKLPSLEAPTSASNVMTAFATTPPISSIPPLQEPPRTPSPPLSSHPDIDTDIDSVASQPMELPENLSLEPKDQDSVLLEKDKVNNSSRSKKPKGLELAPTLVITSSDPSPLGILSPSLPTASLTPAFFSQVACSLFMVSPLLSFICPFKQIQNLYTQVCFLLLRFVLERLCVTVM
# Outline: as §1
# [16] = molecular target: T10, ETV2 (Homo sapiens, UniProt O00321 1-342); settings: protein: recombinant; tags: N-terminal GST; dsDNA, one strand shown
# T10 sequence: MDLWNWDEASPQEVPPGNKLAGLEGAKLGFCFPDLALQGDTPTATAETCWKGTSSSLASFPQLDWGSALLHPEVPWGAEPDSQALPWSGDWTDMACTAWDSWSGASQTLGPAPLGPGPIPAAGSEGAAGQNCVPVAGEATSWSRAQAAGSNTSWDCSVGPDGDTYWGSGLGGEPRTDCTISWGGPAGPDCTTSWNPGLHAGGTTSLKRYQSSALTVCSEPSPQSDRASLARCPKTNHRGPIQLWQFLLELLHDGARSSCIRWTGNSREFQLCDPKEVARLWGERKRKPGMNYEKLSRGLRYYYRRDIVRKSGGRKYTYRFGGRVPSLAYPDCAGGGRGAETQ
# Outline: as §1
# [17] = molecular target: T11, ELF3 (Homo sapiens, UniProt P78545 1-371); settings: protein: recombinant; tags: N-terminal GST; dsDNA, one strand shown
# T11 sequence: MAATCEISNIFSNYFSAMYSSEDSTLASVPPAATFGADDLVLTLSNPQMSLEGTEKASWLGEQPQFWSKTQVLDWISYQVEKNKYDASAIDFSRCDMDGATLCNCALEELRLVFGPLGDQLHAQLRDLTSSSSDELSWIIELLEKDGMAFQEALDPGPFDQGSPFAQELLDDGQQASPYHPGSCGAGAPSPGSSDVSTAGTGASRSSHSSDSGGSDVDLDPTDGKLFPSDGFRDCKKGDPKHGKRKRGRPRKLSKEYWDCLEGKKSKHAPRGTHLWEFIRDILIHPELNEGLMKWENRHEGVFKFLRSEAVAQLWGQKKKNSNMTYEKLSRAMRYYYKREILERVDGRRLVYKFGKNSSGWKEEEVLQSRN
# Outline: as §1
# [18] = molecular target: CRX (Homo sapiens, UniProt O43186 1-299); settings: protein: recombinant; tags: N-terminal GST; dsDNA, one strand shown
# Outline: as §1
# [19] = molecular target: ETV1 (Homo sapiens, UniProt P50549 1-477); settings: protein: recombinant; tags: N-terminal GST; dsDNA, one strand shown
# Outline: as §1
# Chain of ELF4 (Q99607 whole entry): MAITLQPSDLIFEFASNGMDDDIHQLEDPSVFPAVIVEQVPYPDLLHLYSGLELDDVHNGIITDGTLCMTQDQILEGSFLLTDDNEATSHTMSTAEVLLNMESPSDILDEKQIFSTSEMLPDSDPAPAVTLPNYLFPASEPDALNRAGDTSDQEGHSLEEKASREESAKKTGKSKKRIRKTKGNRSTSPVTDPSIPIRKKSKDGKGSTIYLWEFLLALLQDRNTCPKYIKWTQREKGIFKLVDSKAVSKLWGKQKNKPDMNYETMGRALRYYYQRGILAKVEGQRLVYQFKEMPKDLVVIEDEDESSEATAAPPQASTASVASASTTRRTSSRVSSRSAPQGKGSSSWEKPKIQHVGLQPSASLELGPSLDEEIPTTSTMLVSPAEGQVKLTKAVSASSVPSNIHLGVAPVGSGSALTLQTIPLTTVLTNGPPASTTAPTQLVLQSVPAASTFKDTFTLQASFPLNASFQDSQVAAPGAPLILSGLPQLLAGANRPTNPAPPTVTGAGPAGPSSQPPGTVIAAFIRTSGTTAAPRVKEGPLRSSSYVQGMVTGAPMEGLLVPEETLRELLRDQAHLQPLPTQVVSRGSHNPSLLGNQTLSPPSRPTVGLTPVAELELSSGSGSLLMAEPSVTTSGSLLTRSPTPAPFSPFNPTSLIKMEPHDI
# Chain of CRX (O43186 whole entry): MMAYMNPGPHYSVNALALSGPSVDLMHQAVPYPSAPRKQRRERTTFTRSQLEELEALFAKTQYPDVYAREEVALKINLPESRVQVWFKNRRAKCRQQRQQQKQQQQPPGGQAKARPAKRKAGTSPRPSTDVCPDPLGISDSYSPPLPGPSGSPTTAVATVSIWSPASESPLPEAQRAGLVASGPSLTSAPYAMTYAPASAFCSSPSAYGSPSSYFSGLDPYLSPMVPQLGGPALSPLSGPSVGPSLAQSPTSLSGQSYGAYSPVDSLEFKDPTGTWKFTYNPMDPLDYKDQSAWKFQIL
# Chain of SPIB (Q01892 whole entry): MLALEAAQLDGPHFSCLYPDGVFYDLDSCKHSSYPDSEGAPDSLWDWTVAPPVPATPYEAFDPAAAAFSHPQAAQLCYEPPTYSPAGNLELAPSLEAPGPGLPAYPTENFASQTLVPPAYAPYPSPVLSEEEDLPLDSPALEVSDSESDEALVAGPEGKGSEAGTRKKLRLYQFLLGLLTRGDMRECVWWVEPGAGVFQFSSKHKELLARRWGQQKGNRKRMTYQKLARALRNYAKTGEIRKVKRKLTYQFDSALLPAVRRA
# Chain of ELF1 (P32519 whole entry): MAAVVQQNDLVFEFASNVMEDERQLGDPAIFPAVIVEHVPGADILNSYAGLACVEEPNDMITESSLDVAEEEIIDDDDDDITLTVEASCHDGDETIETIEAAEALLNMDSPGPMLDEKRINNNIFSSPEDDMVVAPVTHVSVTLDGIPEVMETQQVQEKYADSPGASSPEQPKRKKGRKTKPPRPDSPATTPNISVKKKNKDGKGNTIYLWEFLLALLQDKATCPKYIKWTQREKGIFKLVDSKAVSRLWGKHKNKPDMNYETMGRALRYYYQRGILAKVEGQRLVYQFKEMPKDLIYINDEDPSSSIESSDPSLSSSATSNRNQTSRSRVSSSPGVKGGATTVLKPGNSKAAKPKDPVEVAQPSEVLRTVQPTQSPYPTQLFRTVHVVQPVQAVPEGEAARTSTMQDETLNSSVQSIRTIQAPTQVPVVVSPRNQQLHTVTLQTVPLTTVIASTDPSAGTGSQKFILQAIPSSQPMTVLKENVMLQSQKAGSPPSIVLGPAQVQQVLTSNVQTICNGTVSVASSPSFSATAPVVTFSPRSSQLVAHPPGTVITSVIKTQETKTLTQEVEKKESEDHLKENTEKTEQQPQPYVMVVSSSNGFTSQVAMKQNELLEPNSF
# Chain of HSF1 (Q00613 whole entry): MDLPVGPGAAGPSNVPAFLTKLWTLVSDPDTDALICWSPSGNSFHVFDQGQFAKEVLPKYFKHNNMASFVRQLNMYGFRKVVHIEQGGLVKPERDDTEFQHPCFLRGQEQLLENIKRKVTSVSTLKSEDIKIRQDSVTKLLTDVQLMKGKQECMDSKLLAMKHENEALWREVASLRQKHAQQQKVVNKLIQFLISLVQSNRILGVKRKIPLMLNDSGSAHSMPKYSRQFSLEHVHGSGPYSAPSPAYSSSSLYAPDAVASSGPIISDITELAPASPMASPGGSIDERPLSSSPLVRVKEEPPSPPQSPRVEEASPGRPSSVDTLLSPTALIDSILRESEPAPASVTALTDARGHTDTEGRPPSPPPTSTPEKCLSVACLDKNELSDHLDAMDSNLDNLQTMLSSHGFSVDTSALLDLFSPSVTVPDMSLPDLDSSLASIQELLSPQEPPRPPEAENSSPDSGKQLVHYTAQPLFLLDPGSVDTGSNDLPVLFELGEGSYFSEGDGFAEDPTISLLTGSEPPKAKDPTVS
# Chain of ETV1 (P50549 whole entry): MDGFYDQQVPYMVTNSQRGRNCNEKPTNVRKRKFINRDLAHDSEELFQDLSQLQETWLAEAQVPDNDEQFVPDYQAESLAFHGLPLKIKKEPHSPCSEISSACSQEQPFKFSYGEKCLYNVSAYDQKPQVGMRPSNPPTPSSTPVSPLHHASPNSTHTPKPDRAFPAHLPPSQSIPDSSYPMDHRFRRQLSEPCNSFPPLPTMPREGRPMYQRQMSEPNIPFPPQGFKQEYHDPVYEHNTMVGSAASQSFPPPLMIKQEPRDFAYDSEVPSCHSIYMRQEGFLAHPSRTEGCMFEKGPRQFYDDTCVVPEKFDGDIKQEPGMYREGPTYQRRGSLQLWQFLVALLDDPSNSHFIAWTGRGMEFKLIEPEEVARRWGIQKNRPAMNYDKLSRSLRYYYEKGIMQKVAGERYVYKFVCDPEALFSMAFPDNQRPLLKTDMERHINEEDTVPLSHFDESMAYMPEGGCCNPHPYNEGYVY
# Chain of ETV5 (P41161 whole entry): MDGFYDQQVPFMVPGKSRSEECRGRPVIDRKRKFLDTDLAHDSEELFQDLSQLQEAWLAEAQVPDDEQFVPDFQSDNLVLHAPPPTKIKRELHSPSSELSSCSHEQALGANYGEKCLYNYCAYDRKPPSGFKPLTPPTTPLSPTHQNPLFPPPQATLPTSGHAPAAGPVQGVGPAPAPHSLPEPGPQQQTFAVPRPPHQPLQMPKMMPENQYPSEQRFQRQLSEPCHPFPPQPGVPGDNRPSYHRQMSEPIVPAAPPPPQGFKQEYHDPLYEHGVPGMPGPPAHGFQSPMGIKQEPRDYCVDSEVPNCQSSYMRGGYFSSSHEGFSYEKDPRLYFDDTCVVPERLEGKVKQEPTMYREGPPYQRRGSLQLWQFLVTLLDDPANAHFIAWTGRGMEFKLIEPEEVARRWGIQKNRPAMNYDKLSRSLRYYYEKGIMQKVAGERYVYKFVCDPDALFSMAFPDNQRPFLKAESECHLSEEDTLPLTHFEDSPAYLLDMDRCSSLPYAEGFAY
sequence,measurement,setting,value
TTGTAT,binding signal,[1],"1.52 fold enrichment (6-mer frequency, TF over GST control)"
same,binding signal,[2],"1.33 fold enrichment (6-mer frequency, TF over GST control)"
same,binding signal,[3],"1.29 fold enrichment (6-mer frequency, TF over GST control)"
same,binding signal,[4],"1.31 fold enrichment (6-mer frequency, TF over GST control)"
same,binding signal,[5],"1.32 fold enrichment (6-mer frequency, TF over GST control)"
same,binding signal,[6],"1.37 fold enrichment (6-mer frequency, TF over GST control)"
same,binding signal,[7],"1.11 fold enrichment (6-mer frequency, TF over GST control)"
same,binding signal,[8],"1.38 fold enrichment (6-mer frequency, TF over GST control)"
same,binding signal,[9],"1.4 fold enrichment (6-mer frequency, TF over GST control)"
same,binding signal,[10],"1.26 fold enrichment (6-mer frequency, TF over GST control)"
same,binding signal,[11],"1.26 fold enrichment (6-mer frequency, TF over GST control)"
same,binding signal,[12],"1.21 fold enrichment (6-mer frequency, TF over GST control)"
same,binding signal,[13],"1.28 fold enrichment (6-mer frequency, TF over GST control)"
same,binding signal,[14],"1.35 fold enrichment (6-mer frequency, TF over GST control)"
same,binding signal,[15],"1.43 fold enrichment (6-mer frequency, TF over GST control)"
same,binding signal,[16],"1.4 fold enrichment (6-mer frequency, TF over GST control)"
same,binding signal,[17],"1.34 fold enrichment (6-mer frequency, TF over GST control)"
same,binding signal,[18],"1.42 fold enrichment (6-mer frequency, TF over GST control)"
same,binding signal,[19],"1.3 fold enrichment (6-mer frequency, TF over GST control)"
